The supplement of paper PMC8285479
Structures can show the parent of a compound that is named as a salt. ± gives the standard deviation of the averaged measurements. In all, about 1,900 compounds were measured (“normalised cell viability (NPI; 0 = phenylarsine oxide control, 1 = DMSO control)”: median about 1, lowest 2% from about 0.039 on). This excerpt belongs to a sample that is enriched for the lowest values.

Test system: NCI-H1944
Assay: normalised cell viability (NPI; 0 = phenylarsine oxide control, 1 = DMSO control) (fraction of DMSO control); NCI-H1944 is a non-small cell lung cancer line; higher = more viable cells (less compound toxicity)
Conditions: 6 days
[1] = glucocorticoid arm: hydrocortisone 2.75 uM co-treatment, compound 1 µM
[2] = glucocorticoid arm: hydrocortisone 2.75 uM co-treatment, compound 5 µM
[3] = glucocorticoid arm: hydrocortisone 2.75 uM pre-treated 2 days and continued, compound 1 µM
[4] = glucocorticoid arm: hydrocortisone 2.75 uM pre-treated 2 days and continued, compound 5 µM
[5] = glucocorticoid arm: vehicle, compound 1 µM
[6] = glucocorticoid arm: vehicle, compound 5 µM
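Further: CTB read-out in 384-well plates, triplicate wells, NPI normalised per plate against 1 µM phenylarsine oxide (0) and 0.1% DMSO (1) controls.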

`OCC1OC(n2cnc3c(NCCc4ccccc4)ncnc32)C(O)C1O` (stereo not given) [N6-2-Phenylethyladenosine] gave a normalised cell viability [1] of 1.006 ± 0.0069, a normalised cell viability [2] of 0.9327 ± 0.0083 and a normalised cell viability [3] of 0.852 ± 0.27. It also gave a normalised cell viability [4] of 1 ± 0.017, a normalised cell viability [5] of 0.993 ± 0.0062 and a normalised cell viability [6] of 1 ± 0.017.

Compound `N=C(N)NCCCCNC(=N)N` [Arcaine sulfate] has a normalised cell viability [1] of 0.987 ± 0.012, a normalised cell viability [2] of 0.994 ± 0.033 and a normalised cell viability [3] of 0.993 ± 0.0066. It also gave a normalised cell viability [4] of 1.01 ± 0.038, a normalised cell viability [5] of 0.987 ± 0.013 and a normalised cell viability [6] of 0.9957 ± 0.0045.

Work on `C=C1C(=O)O[C@@H](CCC)[C@@H]1C(=O)O` [Butyrolactone 3] yielded a normalised cell viability [1] of 1 ± 0.013, a normalised cell viability [2] of 1.02 ± 0.015 and a normalised cell viability [3] of 0.998 ± 0.013. For the same compound, the normalised cell viability [4] was 1.017 ± 0.0082, the normalised cell viability [5] was 0.996 ± 0.0046 and the normalised cell viability [6] was 1.001 ± 0.0075.

For `CCN(CC)CCNC(=O)c1ccc(NC(C)=O)cc1` [N-Acetylprocainamide hydrochloride], the normalised cell viability [1] was 0.9787 ± 0.0049, the normalised cell viability [2] was 0.974 ± 0.0099 and the normalised cell viability [3] was 0.9943 ± 0.0067. It also gave a normalised cell viability [4] of 0.977 ± 0.027, a normalised cell viability [5] of 0.9883 ± 0.0038 and a normalised cell viability [6] of 0.9807 ± 0.0087.

`COc1ccc(Cn2ccc3ccc(C(=O)NO)cc32)cc1` was tested, and the normalised cell viability [1] was 0.959 ± 0.041, the normalised cell viability [2] was 1.01 ± 0.029 and the normalised cell viability [3] was 0.923 ± 0.12. The normalised cell viability [4] was 1.04 ± 0.04, the normalised cell viability [5] was 0.9977 ± 0.004 and the normalised cell viability [6] was 1.002 ± 0.0076.

In the case of `CCN(CC)Cc1ccc2cc(COC(=O)Nc3ccc(C(=O)NO)cc3)ccc2c1` [Givinostat (ITF2357)], the normalised cell viability [1] is reported as 0.726 ± 0.049, the normalised cell viability [2] is reported as 0.00151 ± 0.0022 and the normalised cell viability [3] is reported as 1 ± 0.018. It also gave a normalised cell viability [4] of 0.0193 ± 0.0045, a normalised cell viability [5] of 0.139 ± 0.006 and a normalised cell viability [6] of 0.000221 ± 0.0011.

For `O=C(/C=C/c1ccc2ccccc2n1)c1ccncc1`, the normalised cell viability [1] was 1.01 ± 0.013, the normalised cell viability [2] was 1.067 ± 0.0058 and the normalised cell viability [3] was 1.02 ± 0.01. For the same compound, the normalised cell viability [4] was 1.02 ± 0.015, the normalised cell viability [5] was 1.01 and the normalised cell viability [6] was 1.01 ± 0.01.

For `NC(Cc1cccc(-c2ccccc2CP(=O)(O)O)c1)C(=O)O` (stereo not drawn) [Phenylbenzene-omega-phosphono-alpha-amino acid], the normalised cell viability [1] was 0.9963 ± 0.0055, the normalised cell viability [2] was 1.1 ± 0.021 and the normalised cell viability [3] was 1.06 ± 0.087. It also gave a normalised cell viability [4] of 1.04 ± 0.021, a normalised cell viability [5] of 1.017 ± 0.0058 and a normalised cell viability [6] of 1.03 ± 0.01.

With `Cc1ccc(S(=O)(=O)C=CC#N)cc1` the normalised cell viability [1] was 0.979 ± 0.013, the normalised cell viability [2] was 0.976 ± 0.0056 and the normalised cell viability [3] was 0.9813 ± 0.0023. The normalised cell viability [4] was 0.997 ± 0.023, the normalised cell viability [5] was 0.988 ± 0.011 and the normalised cell viability [6] was 0.688 ± 0.081.

For `CC(C)(C)c1ccc(S(=O)(=O)/C=C/C#N)cc1`, the normalised cell viability [1] was 0.9913 ± 0.008, the normalised cell viability [2] was 0.41 ± 0.055 and the normalised cell viability [3] was 0.9847 ± 0.007. For the same compound, the normalised cell viability [4] was 0.9755 ± 0.0021, the normalised cell viability [5] was 0.972 ± 0.0092 and the normalised cell viability [6] was 0.00936 ± 0.004.

In the case of `CC(/C=C/c1cccc(Oc2ccc(F)cc2)c1)N(O)C(N)=O` (stereo not given), the normalised cell viability [1] is reported as 1.017 ± 0.0058, the normalised cell viability [2] is reported as 1.07 ± 0.01 and the normalised cell viability [3] is reported as 1.01 ± 0.011. The normalised cell viability [4] was 1.06 ± 0.014, the normalised cell viability [5] was 1.02 ± 0.015 and the normalised cell viability [6] was 1.023 ± 0.0058.

With `O=C(O)[C@@H]1C[C@H](C(=O)O)N1` [cis-Azetidine-2,4-dicarboxylic acid] the normalised cell viability [1] was 0.992 ± 0.0044, the normalised cell viability [2] was 0.97 ± 0.015 and the normalised cell viability [3] was 0.997 ± 0.012. For the same compound, the normalised cell viability [4] was 1, the normalised cell viability [5] was 0.9863 ± 0.0029 and the normalised cell viability [6] was 0.976 ± 0.011.

Work on `OC[C@H]1NC[C@H](O)[C@@H](O)[C@@H]1O` [1-Deoxynojirimycin hydrochloride] yielded a normalised cell viability [1] of 1.01 ± 0.011, a normalised cell viability [2] of 0.984 ± 0.025 and a normalised cell viability [3] of 0.995 ± 0.015. For the same compound, the normalised cell viability [4] was 0.969 ± 0.0066, the normalised cell viability [5] was 1.003 ± 0.0058 and the normalised cell viability [6] was 0.991 ± 0.013.

Work on `CN(C)CCC(c1ccc(Cl)cc1)c1ccccn1` (racemic) [(±)-Chlorpheniramine maleate] yielded a normalised cell viability [1] of 0.9833 ± 0.0025, a normalised cell viability [2] of 0.985 ± 0.018 and a normalised cell viability [3] of 0.9843 ± 0.0078. For the same compound, the normalised cell viability [4] was 0.991 ± 0.028, the normalised cell viability [5] was 0.9727 ± 0.0021 and the normalised cell viability [6] was 0.987 ± 0.0069.

With `OC[C@H]1NC[C@@H](O)[C@@H]1O` [1,4-Dideoxy-1,4-imino-D-arabinitol] the normalised cell viability [1] was 0.9993 ± 0.0011, the normalised cell viability [2] was 0.9807 ± 0.0015 and the normalised cell viability [3] was 0.997 ± 0.014. The normalised cell viability [4] was 0.976 ± 0.027, the normalised cell viability [5] was 1.002 ± 0.007 and the normalised cell viability [6] was 0.992 ± 0.012.

`Cn1c(=O)n(-c2ccc(C(C)(C)C#N)cc2)c2c3cc(-c4cnc5ccccc5c4)ccc3ncc21` was tested, and the normalised cell viability [1] was 0.421 ± 0.017, the normalised cell viability [2] was 0.496 ± 0.04 and the normalised cell viability [3] was 0.629 ± 0.0076. It also gave a normalised cell viability [4] of 0.633 ± 0.071, a normalised cell viability [5] of 0.255 ± 0.013 and a normalised cell viability [6] of 0.408 ± 0.047.

For `COc1ccc(-c2ccc3ncc4c(c3c2)n(-c2ccc(N3CCNCC3)c(C(F)(F)F)c2)c(=O)n4C)cn1`, the normalised cell viability [1] was 0.00163 ± 0.00092, the normalised cell viability [2] was 0.000434 ± 0.00018 and the normalised cell viability [3] was 0.25 ± 0.021. For the same compound, the normalised cell viability [4] was 0.0016 ± 0.00014, the normalised cell viability [5] was 0.000974 ± 0.00058 and the normalised cell viability [6] was 0.000275 ± 0.00038.

In the case of `c1ccc(C2CN3CCSC3=N2)cc1` (single isomer, unassigned; (-)) [(-)-Tetramisole hydrochloride], the normalised cell viability [1] is reported as 1.017 ± 0.0058, the normalised cell viability [2] is reported as 1.01 ± 0.015 and the normalised cell viability [3] is reported as 1.02 ± 0.015. The normalised cell viability [4] was 1.02 ± 0.015, the normalised cell viability [5] was 1.02 and the normalised cell viability [6] was 1.02 ± 0.015.

`O=Nc1c(-c2c(O)[nH]c3cc(Br)ccc23)[nH]c2ccccc12` was tested, and the normalised cell viability [1] was 1.15 ± 0.01, the normalised cell viability [2] was 1.24 ± 0.032 and the normalised cell viability [3] was 1.127 ± 0.011. It also gave a normalised cell viability [4] of 1.16 ± 0.031, a normalised cell viability [5] of 1.04 ± 0.01 and a normalised cell viability [6] of 1.07 ± 0.01.

For `CCN1CCN(Cc2ccc(Nc3ncc(F)c(-c4cc(F)c5nc(C)n(C(C)C)c5c4)n3)nc2)CC1`, the normalised cell viability [1] was 0.493 ± 0.041, the normalised cell viability [2] was 0.312 ± 0.06 and the normalised cell viability [3] was 0.528 ± 0.03. For the same compound, the normalised cell viability [4] was 0.599 ± 0.14, the normalised cell viability [5] was 0.252 ± 0.028 and the normalised cell viability [6] was 0.000109 ± 0.00093.
